According to the supplement of paper PMC3545927:
The other results are listed elsewhere or left out. The true hit rate is not given.

Biological target: furin, P09958
Assay: furin cleavage Z-score vs untreated control; higher = more cleavage, active = 3.5 or more, inactive = 1 or less, 8 variable residues between constant flanks
In short: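 Peptides 8 residues long, fused to a cDNA oligonucleotide, were fixed to magnetic beads by the N-terminus and exposed to purified furin. The 0.01 ml reactions contained 50 mM HEPES pH 7.5 with CaCl2 and NaCl at 1:10 enzyme:substrate and ran 7.5, 15 or 30 min. For the cleavage Z-score, log counts of sequenced released DNA were compared with furin-free reactions, lowess-adjusted and scaled by median absolute deviation.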

Sequence of furin, P09958 (P09958 whole entry): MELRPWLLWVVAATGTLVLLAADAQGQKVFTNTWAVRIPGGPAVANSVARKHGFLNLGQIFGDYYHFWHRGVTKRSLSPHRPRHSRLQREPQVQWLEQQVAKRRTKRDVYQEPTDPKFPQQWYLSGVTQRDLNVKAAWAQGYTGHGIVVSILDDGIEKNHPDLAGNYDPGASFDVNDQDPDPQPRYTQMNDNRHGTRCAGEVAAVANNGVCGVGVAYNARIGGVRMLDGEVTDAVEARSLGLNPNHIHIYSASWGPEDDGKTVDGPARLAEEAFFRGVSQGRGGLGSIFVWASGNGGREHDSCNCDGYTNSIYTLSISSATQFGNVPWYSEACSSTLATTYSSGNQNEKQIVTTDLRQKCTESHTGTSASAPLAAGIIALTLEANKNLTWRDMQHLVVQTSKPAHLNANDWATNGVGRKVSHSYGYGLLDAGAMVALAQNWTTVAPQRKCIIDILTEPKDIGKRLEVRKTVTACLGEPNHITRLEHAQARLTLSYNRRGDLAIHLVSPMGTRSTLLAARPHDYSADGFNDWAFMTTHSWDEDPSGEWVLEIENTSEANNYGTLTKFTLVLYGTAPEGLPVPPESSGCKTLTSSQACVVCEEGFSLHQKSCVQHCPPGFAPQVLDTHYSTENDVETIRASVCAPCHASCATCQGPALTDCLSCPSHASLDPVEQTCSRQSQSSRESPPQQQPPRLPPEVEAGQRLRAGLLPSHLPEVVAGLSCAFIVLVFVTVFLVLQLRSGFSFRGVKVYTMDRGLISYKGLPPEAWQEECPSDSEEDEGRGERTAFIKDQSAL

Row | Sequence | furin cleavage Z-score (7.5 min) | furin cleavage Z-score (15 min) | furin cleavage Z-score (30 min)
1 | CALPQRLPRAAGNASASA [FS-1363] | 10.1 (active) | 7.22 (active) | 9.33 (active)
2 | CALPAPNYTFAGNASASA [HC1197] | 0.169 (inactive) | -0.15 (inactive) | -0.727 (inactive)
3 | CALPARDKRKAGNASASA [FS-356] | 3.1 | 4.69 (active) | 4.42 (active)
4 | CASLTERLYVAGNASASA [HC1498] | -0.595 (inactive) | 0.519 (inactive) | 0.245 (inactive)
5 | CATTPCSGSSAGNASASA [HC1937] | -1.48 (inactive) | -0.199 (inactive) | -0.0714 (inactive)
6 | CAMALTLSPYAGNASASA [HC574] | -0.719 (inactive) | -0.267 (inactive) | 0.328 (inactive)
7 | CAGVEHRLEAAGNASASA [HC478] | -0.376 (inactive) | -1.52 (inactive) | -2.05 (inactive)
8 | CASPIRTPRAAGNASASA [FS-1083] | 4.85 (active) | 4.51 (active) | 4.42 (active)
9 | CALPNREDRAAGNASASA [FS-54] | 0.255 (inactive) | -1.19 (inactive) | -1.7 (inactive)
10 | CALPARDKRAAGNASASA [FS-1026] | 9.51 (active) | 8.58 (active) | 8.12 (active)
11 | CASDIRTEEAAGNASASA [HC1486] | 0.515 (inactive) | -1.04 (inactive) | -1.3 (inactive)
12 | CASRSLSRRSAGNASASA [FS-1088] | 8.82 (active) | 10.1 (active) | 7.4 (active)
13 | CAIPSGFRRSAGNASASA [FS-339] | -0.371 (inactive) | -1.96 (inactive) | -0.569 (inactive)
14 | CASRDRFRRSAGNASASA [FS-1282] | 13 (active) | 12.2 (active) | 9.49 (active)
15 | CALRMFERRSAGNASASA [FS-1367] | 0.304 (inactive) | -0.351 (inactive) | 0.543 (inactive)
16 | CADMMEECSQAGNASASA [HC1806] | -0.946 (inactive) | -0.28 (inactive) | -0.569 (inactive)
17 | CAAKVLVVLLAGNASASA [HC345] | -0.548 (inactive) | -0.603 (inactive) | 0.816 (inactive)
18 | CAAKSRQRRQAGNASASA [FS-1583] | 9.65 (active) | 11 (active) | 7.11 (active)
19 | CATHMRQMRSAGNASASA [FS-304] | 5.44 (active) | 7.85 (active) | 7.29 (active)
20 | CAAKSRQMRSAGNASASA [FS-321] | 12.3 (active) | 12.5 (active) | 8.77 (active)
21 | CANEKRQRRQAGNASASA [FS-552] | 8.64 (active) | 9.03 (active) | 8.4 (active)
22 | CAQALPVWARAGNASASA [HC1302] | -0.162 (inactive) | 0.223 (inactive) | -0.716 (inactive)
